Screening data: PubChem, several laboratories
Sampled rows, rich in hits. Any-hit rate of the full collection: about 0.44%.
ABCB6 inh 2: inhibitors of human ABC transporter ABCB6. Q9NP58. K562-ABCB6 porphyrin accumulation, flow cytometry, 1 h; hits give low values. fluorescence ratio to DMSO, % at 10 µM. 360,000 tested, 0.19% active;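 active means fluorescence ratio to DMSO below 75%, the collection mean minus 3 SD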;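 further: signal is porphyrin accumulated inside mitochondria; lower ratio means ABCB6 inhibition with less porphyrin fluorescence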
GASC-1 inh: inhibitors of human GASC-1 (JMJD2C) demethylase; inhibition, % at 2.35 µM; Q9H3R0; GST-JMJD2C(1-420) H3K9me3 demethylation, DELFIA europium; 330,000 tested, 0.069% active;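 active means more than half of a compound's replicate wells show inhibition beyond 50%, single wells judged on their own value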;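 further: signal counts dimethyl H3K9 product captured on neutravidin plate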
PolyA inh: inhibitors of polyadenylation in S. cerevisiae | activity score, % at 12 µM | 300,000 tested, 0.02% active | S. cerevisiae SKY197-pL101 polyadenylation reporter, beta-gal luminescence; efflux-impaired pdr1/pdr3 knockout yeast; score 100 = 6 SD above DMSO;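 active means lowest replicate activity score at least 50, where 100 means six control SD above control mean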;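 further: yeast exposed to compound for 9 h at 30 °C; higher score means more reporter readthrough which indicates perturbed polyadenylation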
VLA-4 inh: inhibition in a human VLA-4 binding assay; VLA-4 expressing cells, ligand binding flow cytometry; inhibition, % (about 7 µM as worked out from the volumes in the protocol); 330,000 tested, 0.2% active; in the data active means inhibition above about 50%
Target sequence (P13612 whole entry, looked up): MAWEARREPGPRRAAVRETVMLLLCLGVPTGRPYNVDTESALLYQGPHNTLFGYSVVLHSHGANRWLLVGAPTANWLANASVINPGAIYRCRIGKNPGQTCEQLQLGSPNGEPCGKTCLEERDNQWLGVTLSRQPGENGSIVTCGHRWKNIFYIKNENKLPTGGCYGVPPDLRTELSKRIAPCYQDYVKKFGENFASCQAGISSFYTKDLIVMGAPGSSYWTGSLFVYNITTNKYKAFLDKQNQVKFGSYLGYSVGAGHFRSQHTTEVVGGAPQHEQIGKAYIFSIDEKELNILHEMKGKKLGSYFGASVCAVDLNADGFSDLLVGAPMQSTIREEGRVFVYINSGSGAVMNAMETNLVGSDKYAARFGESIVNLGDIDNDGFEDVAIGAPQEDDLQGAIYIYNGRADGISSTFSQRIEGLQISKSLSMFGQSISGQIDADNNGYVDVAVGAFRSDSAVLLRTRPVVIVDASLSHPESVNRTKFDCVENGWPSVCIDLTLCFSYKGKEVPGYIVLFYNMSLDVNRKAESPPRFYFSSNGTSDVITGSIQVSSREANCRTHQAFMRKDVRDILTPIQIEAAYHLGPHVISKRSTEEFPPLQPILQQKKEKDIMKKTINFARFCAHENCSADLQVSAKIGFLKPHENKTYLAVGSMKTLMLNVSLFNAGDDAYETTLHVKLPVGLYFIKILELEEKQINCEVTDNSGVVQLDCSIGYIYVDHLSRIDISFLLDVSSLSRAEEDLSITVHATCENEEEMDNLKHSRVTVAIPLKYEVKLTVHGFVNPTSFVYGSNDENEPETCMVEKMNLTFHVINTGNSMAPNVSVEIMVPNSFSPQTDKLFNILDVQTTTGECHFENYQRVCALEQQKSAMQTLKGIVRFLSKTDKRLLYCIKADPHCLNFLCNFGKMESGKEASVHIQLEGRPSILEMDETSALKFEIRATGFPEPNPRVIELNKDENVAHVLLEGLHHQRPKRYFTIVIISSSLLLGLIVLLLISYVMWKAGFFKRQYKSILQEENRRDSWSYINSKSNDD
ABCB6 blocker 1: inhibitors of human ABC transporter ABCB6; shares compounds with ABCB6 inh 2; K562-ABCB6 porphyrin accumulation, flow cytometry, 1 h; hits give low values; ratio response (% of DMSO), % at 10 µM; 700 tested, under 10 active;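 active means repeat-averaged ratio response below 75% of DMSO, the collection mean minus 3 SD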;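 further: median porphyrin fluorescence at 575 nm with 488 nm excitation from mitochondria; lower ratio means less porphyrin signal so ABCB6 inhibition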
Hits are given with their value; i = inactive; ? = inconclusive; nt = not tested or not shown.

SMILES	ABCB6 inh 2	GASC-1 inh	PolyA inh	VLA-4 inh	ABCB6 blocker 1
O=C(CSc1nc2c(c(=O)[nH]1)CCCC2)Nc1ccc(Cl)cc1F	70	i	i	i	i
CC(Nc1nc2ncn(Cc3ccccc3)c2c(=O)[nH]1)C(=O)O (stereo not drawn)	nt	i	i	i	nt
Cc1nn2c(N3CCN(C4CCCC4)CC3)cc(C(C)(C)C)nc2c1-c1ccccc1	57	i	i	i	i
O=C(O)CCCCCNc1nc2ncn(Cc3ccccc3)c2c(=O)[nH]1	57	i	i	i	i
CCCCCN(C(=O)CCC(=O)OCC(=O)N(CC)c1ccccc1)c1c(N)n(CCCC)c(=O)[nH]c1=O	i	i	i	i	nt
Cc1cccc(C(=O)OCC(=O)NCCCc2ccccc2)c1O	18	i	i	i	i
CN(C)CCCN=C(NO)c1ccc(Cl)cc1Cl	?	i	i	i	nt
Cc1cccc(OCCSc2nc3ncnc(N)c3[nH]2)c1	71	i	i	i	i
CC(C)(C)c1cc(NC(=O)COC(=O)c2ccc3c(=O)n4c(nc3c2)CCC4)n(-c2ccccc2)n1	69	i	i	i	i
CC(C)(C)NC(=S)NNC(=O)c1ccncc1	i	i	i	i	nt
CCN(CC)C(=O)[C@H]1CC(CC(=O)NCc2ccc(OC)c(OC)c2)C(=O)N2CCc3c([nH]c4ccc(OC)cc34)[C@]12C (stereo partly drawn)	64	nt	nt	nt	i
CCSc1nc2sc3c(c2c(=O)[nH]1)CC(C)(CC)OC3 (stereo not drawn)	61	i	i	i	i
CC1CCN(C(=O)c2ccc(NC(=O)c3cccs3)cc2)CC1	53	i	i	i	i
Cc1ccccc1C(=O)NCCCn1ccnc1	i	i	i	i	nt
C=CC[C@H](CC(=O)N[C@H](CO)Cc1ccccc1)C(=O)N[C@H](COC(=O)[C@H](CC=C)CC(=O)OC(C)(C)C)Cc1c[nH]c2ccccc12	i	i	nt	i	nt
O=C(Cc1cccs1)N1CCC(c2nc3c(nnn3Cc3ccccc3)c(=O)[nH]2)CC1	i	i	i	i	i
Cc1cc(C)c(C#N)c(Oc2ccc(O)cc2)n1	i	i	i	i	nt
CCCCCN(C(=O)CCC(=O)OCC(=O)NCCc1ccccc1)c1c(N)n(CCCC)c(=O)[nH]c1=O	i	nt	nt	nt	i
CCSc1cnn(-c2ccccc2)c(=O)c1Cl	i	i	i	i	nt
CCCCCN(C(=O)CCC(=O)OCC(=O)Nc1cccc(CC)c1)c1c(N)n(CCCC)c(=O)[nH]c1=O	74	i	i	i	i
Cc1ccc(C(=O)NCC(=O)NCC(=O)OCc2ccc(F)cc2)cc1	i	i	i	i	nt
CCCCCN(C(=O)CCC(=O)OCc1cc(C)ccc1C)c1c(N)n(CCCC)c(=O)[nH]c1=O	i	i	i	i	i
CCOc1ccc(N(CC(=O)N2CCc3ccccc32)S(=O)(=O)c2c(C)noc2C)cc1	i	i	i	i	nt
Cc1c(NC(=O)COc2ccccc2Cl)c(=O)n(-c2ccccc2)n1C	i	i	nt	i	nt
Nc1nc(NCc2ccccc2)nc(Nc2cccc(F)c2)c1[N+](=O)[O-]	41	i	nt	i	i
SMILES	ABCB6 inh 2	GASC-1 inh	PolyA inh	VLA-4 inh	ABCB6 blocker 1
O=C(c1ccccc1)C(C(=O)N1CCc2ccccc2C1)n1ccccc1=O (stereo not drawn)	73	i	i	i	i
Cc1ccc(CNc2nc(N)c([N+](=O)[O-])c(Nc3cccc(F)c3)n2)cc1	i	i	i	i	nt
N#Cc1nc(COc2ccccc2)oc1N1CCCCCC1	i	i	i	i	nt
COc1ccccc1C1CC(c2cccs2)=NN1C(=O)CCC(=O)O (stereo not drawn)	i	i	i	i	nt
N#Cc1nn(-c2ccccc2)nc1N1CCCCC1	69	i	i	i	i
CCOC(=O)N1CCC(Nc2c(-c3ccc(C)cc3)c(=O)c2=O)CC1	i	i	i	i	nt
CC(=O)Nc1ccc(N(C(=O)CNC(=O)c2ccco2)C(C(=O)NCc2ccco2)c2ccccc2)cc1 (stereo not drawn)	i	i	i	i	nt
CCOC(=O)c1c(NC(=O)c2ccc(N3C(=O)[C@@H]4[C@H](C3=O)[C@H]3C=C[C@@H]4C3)cc2)sc2c1CC(C)CC2 (stereo partly drawn)	68	i	i	i	i
CCCCN(C(=O)c1ccc(N2CCCC2=O)cc1)c1c(N)n(CCCC)c(=O)[nH]c1=O	i	i	i	i	nt
Cc1sc2nc(CSC(C)C(=O)NC3(C#N)CCCCC3)[nH]c(=O)c2c1C (stereo not drawn)	i	nt	nt	nt	nt
CC(C)(C)c1ccc(Cn2nnc3c(=O)[nH]c(C4CCN(C(=O)Cc5cccs5)CC4)nc32)cc1	68	i	i	i	i
CC(C)(CNC(=O)c1ccc(S(=O)(=O)Nc2cccc(C(F)(F)F)c2)cc1)N1CCOCC1	72	i	nt	i	i
C#CCOC(=O)CCCC(=O)Nc1ccccc1OC	i	i	i	i	nt
Cc1cc(NC(=O)c2cccc(S(=O)(=O)N3CCCCCC3)c2)no1	70	i	i	i	i
O=C(c1ccc(S(=O)(=O)Nc2cccc(C(F)(F)F)c2)cc1)N1CCOCC1	i	i	i	i	nt
Cc1cc(OCC(=O)N(Cc2cccs2)C2CCS(=O)(=O)C2)ccc1Cl (stereo not drawn)	i	i	i	i	nt
O=C(Nc1cccc(Cl)c1)c1cc2c(=O)n3ccccc3nc2s1	i	i	i	i	i
O=C(CSc1nc2ccccc2s1)NCc1ccc2c(c1)OCO2	i	i	i	i	nt
O=c1c2c3c(sc2n2cnnc2n1CCc1ccccc1)CCCC3	66	i	i	i	i
OCC1OC(n2cnc3c(NC4CCCC4)ncnc32)C(O)C1O (stereo not drawn)	i	i	i	i	nt
Cc1ccc2ncnc(-c3ccccc3)c2c1	i	i	i	i	nt
COc1cccc(C2CC(=O)Nc3cc(C)c(C)cc32)c1 (stereo not drawn)	i	nt	nt	nt	nt
O=c1c(-c2ccccc2)c(O)cc(-c2ccncc2)n1-c1ccc(Cl)cc1	64	i	i	i	i
CCOc1cc(C(=O)NCc2ccc(-c3nc4ccccc4o3)cc2)cc(OCC)c1OCC	70	i	i	i	i
NS(=O)(=O)c1ccc(CCNC(=O)CCCNC(=O)c2ccc(Cl)cc2)cc1	67	i	i	i	i
CCOC(=O)c1c(C)[nH]c(C(=O)COC(=O)c2[nH]c(C)c(C(C)=O)c2C)c1C	i	i	i	i	nt
COc1ccc(C(=O)NC2=NCCS2)cc1	74	i	i	i	i
COc1cccc(C2CC(c3cccs3)=NN2C(=O)CSc2nc3ccccc3o2)c1OC (stereo not drawn)	70	i	i	i	i
COc1ccc(C(=O)Nn2c(C)nc3ccccc3c2=O)cc1	74	i	i	i	i
